Data on 9 molecules can be found in PubChem BioAssay.

Activity calls are given as the source filed them.

Test [1] is described as follows: adipocyte viability effects, profiling panel, cell-based, 3T3-L1 adipocytes, calcein-AM fluorescence, 48 h, basal (AID 1163). To be noted: 3T3-L1 adipocytes viability, higher = more signal.
Test [2] can be described thus: HepG2 cell viability effects, profiling panel, calcein-AM fluorescence, 48 h, basal (AID 1164). The conditions noted are these: higher = more signal.
A short description of test [3]: MM1S cell viability effects, profiling panel, calcein-AM fluorescence, 48 h, basal (AID 1165).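 Further: viability of MM1S multiple myeloma cells under basal unstimulated conditions.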 The conditions noted are these: higher = more signal.
A short description of test [4]: basal RPMI8226 viability, no added stimulus, profiling panel, cell-based, calcein-AM fluorescence, 48 h, PK04 Diversity Set (AID 1166).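 Further: cells grown under basal conditions without added stimulus.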 To be noted: RPMI8226 myeloma viability, higher = more signal.
The nature of test [5]: basal HepG2 mitochondrial membrane potential changes, profiling panel, cell-based, JC-1 fluorescence, 24 h, 100 nL compound (AID 1167). The conditions noted are these: higher = more signal.
Test [6] is described as follows: basal 3T3-L1 adipocyte mitochondrial potential changes, profiling panel, cell-based, JC-1 fluorescence, 3T3-L1 adipocytes, 24 h, 100 nL compound (AID 1168). The conditions noted are these: JC-1 mitochondrial fluorescence, higher = more signal, called active from +8 up or from −8 down.
Test [7] can be described thus: basal RPMI8226 mitochondrial membrane potential changes, profiling panel, cell-based, JC-1 fluorescence, 24 h, 100 nL compound (AID 1169). The conditions noted are these: RPMI8226 myeloma, JC-1 mitochondrial potential fluorescence, higher = more signal.
The nature of test [8]: basal MM1S mitochondrial membrane potential changes, profiling panel, cell-based, JC-1 fluorescence, 24 h, 100 nL compound (AID 1170). The conditions noted are these: higher = more signal.
Test [9] can be described thus: A549 lung cancer cell viability effects, profiling panel, resazurin fluorescence, 24 h, PK04 Diversity Set (AID 1171). The conditions noted are these: higher = more signal, called active from +8 up or from −8 down. For orientation: Resazurin is reduced to fluorescent resorufin, in cell work by metabolically active cells.
Test [10] can be described thus: HepG2 liver cancer cell viability effects, profiling panel, resazurin fluorescence, 24 h, PK04 Diversity Set (AID 1172). To be noted: higher = more signal.
Test [11] in a line: basal S. cerevisiae growth modulation, no modifier, primary screen, OD600, strain BY4716, 24 h, basal condition (AID 1173). To be noted: OD600, 24 h, higher = more signal, called active from +8 up or from −8 down.
The nature of test [12]: MM1S myeloma cell viability, profiling panel, resazurin fluorescence, basal, 24 h, PK04 Diversity Set (AID 1174).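 Further: MM1S multiple myeloma cell line.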 To be noted: higher = more signal, called active from +8 up or from −8 down.
Test [13] addresses Dihydroorotate dehydrogenase (quinone), mitochondrial (Plasmodium falciparum (isolate 3D7)) (UniProt Q08210). Kind of test: PfDHODH enzyme inhibitors, primary screen, biochemical, C-terminal His tag, absorbance 600 nm (AID 1175).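 Further: recombinant parasite enzyme with a five histidine tag at its C terminus.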 To be noted: DCIP absorbance 600 nm, higher = more signal, called active from +8 up or from −8 down.
The nature of test [14]: S. cerevisiae RM11-1a growth modifiers, primary screen, strain RM11-1a, OD600, basal, 24 h (AID 1177).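 Further: cultures grown under basal conditions with no added stressor.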 The conditions noted are these: OD600, 24 h, higher = more signal, called active from +8 up or from −8 down.
A short description of test [15]: E. coli acrAB mutant growth effects, primary screen, E. coli filamentation inducers, strain DRC39, OD650, 24 h (AID 1178).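 Further: growth measured as culture turbidity by optical density at 650 nm.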 The conditions noted are these: higher = more signal, called active from +8 up or from −8 down.
Test [16] in a line: E. coli acrAB mutant growth effects, primary screen, E. coli filamentation inducers, strain DRC39, OD650, 48 h (AID 1179).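 Further: screen aims at cell division blockers that make cells filament.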 The conditions noted are these: E. coli DRC39 delta-acrAB growth, higher = more signal, called active from +8 up or from −8 down.
Test [17] in a line: RPMI8226 myeloma cell viability, profiling panel, resazurin fluorescence, basal, 24 h, PK04 Diversity Set (AID 1180).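 Further: RPMI8826 multiple myeloma cell line at 5000 cells per well.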 The conditions noted are these: higher = more signal.
Test [18] has as its target E3 ubiquitin-protein ligase XIAP (Homo sapiens) (UniProt P98170). Kind of test: XIAP binders, primary screen, biophysical, small-molecule microarray, fluorescence 635 nm (AID 1181).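 Further: score merges 667 nm emission and signal to noise over triplicate slides.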 The conditions noted are these: small-molecule microarray binding, higher = more signal.
The test system of test [19] is XIP peptide (Xip251-270) binding. Kind of test: small-molecule binders of XIP peptide, primary screen, biochemical, small-molecule microarray, fluorescence 635/667 nm, 0.1 µg/mL protein (AID 1182). The conditions noted are these: fluorescent protein binding, 635 nm, higher = more signal, called active from +8 up or from −8 down.
Test [20] deals with XIP peptide (Xip251-270). The test can be described thus: small-molecule binders of XIP peptide, primary screen, biochemical, small-molecule microarray, fluorescence 635/667 nm, 0.5 µg/mL protein (AID 1183). To be noted: small-molecule microarray binding, fluorescence 635 nm; higher = more signal.

Chain of Dihydroorotate dehydrogenase (quinone), mitochondrial (Plasmodium falciparum (isolate 3D7)) (Q08210 whole entry, looked up): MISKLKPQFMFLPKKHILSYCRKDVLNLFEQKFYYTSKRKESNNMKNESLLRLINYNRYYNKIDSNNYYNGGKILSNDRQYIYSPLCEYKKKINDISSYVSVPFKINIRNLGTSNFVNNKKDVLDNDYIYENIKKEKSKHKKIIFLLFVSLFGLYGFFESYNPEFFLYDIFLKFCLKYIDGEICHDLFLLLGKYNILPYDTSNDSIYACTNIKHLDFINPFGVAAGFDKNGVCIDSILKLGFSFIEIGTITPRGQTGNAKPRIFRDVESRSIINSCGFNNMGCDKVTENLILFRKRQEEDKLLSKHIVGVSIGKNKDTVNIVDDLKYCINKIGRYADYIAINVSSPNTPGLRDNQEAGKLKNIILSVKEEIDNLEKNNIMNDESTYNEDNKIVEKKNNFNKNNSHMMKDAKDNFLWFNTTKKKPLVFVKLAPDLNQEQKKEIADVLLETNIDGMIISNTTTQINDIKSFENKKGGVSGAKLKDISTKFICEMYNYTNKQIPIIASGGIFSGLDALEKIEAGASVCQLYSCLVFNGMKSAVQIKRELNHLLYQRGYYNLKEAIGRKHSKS
Chain of E3 ubiquitin-protein ligase XIAP (Homo sapiens) (P98170 whole entry, looked up): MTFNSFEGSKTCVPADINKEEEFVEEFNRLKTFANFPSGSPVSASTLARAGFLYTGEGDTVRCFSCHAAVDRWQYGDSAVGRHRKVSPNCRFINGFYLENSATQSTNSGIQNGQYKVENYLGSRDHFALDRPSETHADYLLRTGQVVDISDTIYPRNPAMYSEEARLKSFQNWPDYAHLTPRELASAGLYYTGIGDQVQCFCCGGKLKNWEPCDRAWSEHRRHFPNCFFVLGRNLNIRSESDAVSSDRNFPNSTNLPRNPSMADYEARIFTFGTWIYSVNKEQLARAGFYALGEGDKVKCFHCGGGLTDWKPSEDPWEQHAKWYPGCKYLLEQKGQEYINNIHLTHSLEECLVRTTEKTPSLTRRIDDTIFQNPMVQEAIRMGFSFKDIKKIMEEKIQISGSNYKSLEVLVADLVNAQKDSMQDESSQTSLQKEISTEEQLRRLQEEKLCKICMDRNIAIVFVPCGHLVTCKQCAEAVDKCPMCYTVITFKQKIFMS

`CCCC[C@@H](O)C1=C(C)C[C@H]2C(=O)N(C)C(=O)[C@H]2[C@H]1CO`: the z-score is -0.552 in test [1]; 0.257 in test [2]; 0.0991 in test [3]; -0.0268 in test [4]; 1.2 in test [5]; 1.01 (inactive) in test [6]. In addition, the z-score in [7] is -0.363; in test [8], 0.613; in test [9], 0.199 (inactive); in [10], 0.648; in [11], -3.48 (inactive); in test [12], 0.987 (inactive). The z-score in test [14] was -1.09 (inactive); in test [15], 2.71 (inactive); in test [16] it was 1.75 (inactive); in [17] it was 1.03. In addition, the composite z-score in test [13] is 0.312 (inactive); in test [18], 0.0769; in [19], 0.627 (inactive); in [20], 0.586.

Consider `CC(C)[Si](C#C[Si](C(C)C)(C(C)C)C(C)C)(O[C@H](C)c1cn([C@H](C)c2ccccc2)nn1)C(C)C`, for which the z-score was 0.517 in test [1]; 0.417 in test [2]; -0.908 in test [3]; 1.5 in [4]; 2.71 in test [5]; 1.94 (inactive) in test [6]. For the same molecule, the z-score in test [7] is -0.87; in test [8] it was 0.265; in test [9] it was 3.13 (inactive); in test [10] it was 1.3; in [11] it was -0.0779 (inactive); in test [12], 2.34 (inactive). The z-score in test [14] was -1.88 (inactive); in [15] it was 2.06 (inactive); in [16], 0.944 (inactive); in test [17], 2.41. For the same molecule, the composite z-score was -0.32 (inactive) in test [13], -0.0559 in test [18], -0.608 (inactive) in test [19] and 0.193 in test [20].

Take `COc1ccc([Si](C)(C)[C@@H]2[C@@H](CCn3cc([C@H](O)c4ccccc4)nn3)O[C@]3(C(=O)N(C)c4c(Br)cc(C)cc43)[C@H]2C)cc1`: the z-score in test [1] was 1.49; in test [2] it was -4.5; in test [3] it was -2.72; in test [4], -4.42; in test [5], -1.11; in test [6], 2.39 (inactive). Moreover, the z-score in test [7] is -1.06; in test [8], -1.2; in [9] it was -2.49 (inactive); in test [10], -3.66; in test [11] it was -1.39 (inactive); in test [12], -8.35 (active). Further, the z-score in [14] was -2.42 (inactive); in test [15], 2.5 (inactive); in test [16], 2.83 (inactive); in test [17], -6.23. The composite z-score in [13] was -0.973 (inactive); in test [18], 0.382; in test [19], 0.512 (inactive); in [20], 0.202.

`C=CC[C@]1(C(=O)N(C)C)N=C(c2ccc(OCCCO)cc2)O[C@H]1c1ccccc1CN=[N+]=[N-]`: the z-score is 0.988 in test [1]; 1.18 in test [2]; -1.17 in test [3]; -0.862 in test [4]; 2.11 in test [5]; 0.0328 (inactive) in test [6]. Also, the z-score in [7] is -0.942; in test [8], -0.587; in test [9], 1.26 (inactive); in test [10], 0.481; in test [11], -1.26 (inactive); in [12], 0.838 (inactive). Moreover, the z-score was -0.197 (inactive) in [14], 1.53 (inactive) in test [15], 0.442 (inactive) in [16] and 0.747 in test [17]. The composite z-score in [13] was -0.0916 (inactive); in test [18], 0.0471; in test [19] it was 0.137 (inactive); in test [20], 0.53.

For `CC(C)C[C@@H]1NC(=O)[C@@H]2C[C@H](C(=O)NCCCCCNC(=O)CS)[C@H](c3cccc(OCCO)c3)N2C1=O`, the z-score in test [1] is 1.28; in [2], -0.646; in test [3] it was -1; in test [4], 0.134; in [5], 0.236; in test [6], 0.321 (inactive). Besides, the z-score was 0.14 in test [7]; 0.072 in [8]; 0.621 (inactive) in test [9]; 0.474 in test [10]; -0.928 (inactive) in test [11]; 1.47 (inactive) in test [12]. Also, the z-score was -1.14 (inactive) in test [14], 0.186 (inactive) in test [15], -0.115 (inactive) in test [16] and 0.673 in test [17]. Besides, the composite z-score in [13] was -0.168 (inactive); in test [18] it was -0.0351; in [19] it was 1.58 (inactive); in [20], 0.785.

On to `NCCCCCCNC(=O)[C@@H]1C[C@@H]2C(=O)N[C@@H](Cc3ccccc3)C(=O)N2[C@@H]1c1ccc(O)cc1`, for which the z-score is 1.09 in test [1]; -0.46 in test [2]; 0.0892 in test [3]; -0.141 in [4]; 0.666 in test [5]; -0.386 (inactive) in test [6]. The z-score is 0.0478 in test [7]; 0.188 in test [8]; 1.19 (inactive) in test [9]; 0.368 in [10]; -1.77 (inactive) in [11]; 1.38 (inactive) in [12]. In addition, the z-score in test [14] was -0.509 (inactive); in test [15], 0.236 (inactive); in test [16] it was 0.476 (inactive); in test [17], 1.53. Further, the composite z-score is 0.687 (inactive) in test [13], -0.305 in test [18], 0.208 (inactive) in [19] and 0.225 in test [20].

Consider `COCCOC(=O)N1C(=O)[C@@]2(c3cc(C#CCNC(N)=O)ccc31)[C@H](C(=O)NC[C@H](O)c1ccccc1)[C@H]1C(=O)O[C@H](c3ccccc3)[C@H](c3ccccc3)N1[C@@H]2c1ccc(O)cc1`, for which the z-score in test [1] was 0.539; in test [2], 0.315; in test [3], -0.825; in [4], 0.987; in [5], -0.549; in test [6], 0.962 (inactive). In addition, the z-score in test [7] was 0.161; in test [8] it was -0.29; in [9], 0.0618 (inactive); in [10] it was 0.141; in test [11] it was -0.331 (inactive); in test [12] it was 0.751 (inactive). The z-score in test [14] was 0.436 (inactive); in [15], -0.17 (inactive); in test [16], 0.316 (inactive); in test [17] it was 1.46. For the same molecule, the composite z-score in test [13] is -0.263 (inactive); in [18], 0.166; in [19] it was 1.29 (inactive); in [20], 0.178.

Turning to `COc1ccc(C(=O)Nc2cccc(CN3C(=O)[C@@]4(O[C@@H](CCO)[C@H]([Si](C)(C)c5ccc(OC)cc5)[C@H]4C)c4ccccc43)c2)cc1`, the z-score in test [1] is -0.301; in [2], -4.74; in test [3] it was -2.7; in test [4], -4.46; in [5] it was -1.97; in test [6], 2.77 (inactive). Further, the z-score is -0.972 in test [7]; -2.36 in test [8]; -5.62 (inactive) in test [9]; -6.42 in [10]; -3.58 (inactive) in test [11]; -9.06 (active) in [12]. Besides, the z-score in [14] was 2.06 (inactive); in [15], 2.75 (inactive); in test [16], 1.55 (inactive); in [17], -6.22. In addition, the composite z-score in test [13] was -0.873 (inactive); in [18], 0.0049; in test [19], 0.11 (inactive); in test [20], 0.115.

`C=CCN1C(=O)[C@@]2(O[C@@H](CCO)[C@H]([Si](C)(C)c3ccc(OC)cc3)[C@H]2C)c2cc(N3C(=O)c4cccc5cccc3c45)ccc21`: the z-score was -1.3 in [1]; -4.72 in test [2]; -2.92 in test [3]; -4.4 in test [4]; -2.34 in test [5]; 2.26 (inactive) in [6]. Besides, the z-score in test [7] was -1.01; in test [8] it was -2.09; in test [9], -4.58 (inactive); in [10], -6.14; in [11] it was 0.275 (inactive); in test [12], -8.59 (active). Also, the z-score is 5.51 (inactive) in test [14], 2.57 (inactive) in test [15], 2.05 (inactive) in test [16] and -6.03 in test [17]. The composite z-score is 0.901 (inactive) in [13], 0.0411 in [18], 0.777 (inactive) in test [19] and 0.714 in test [20].
